AHR activator: AHR activators, primary screen, cell-based, luminescence, luciferase reporter, human. Aryl hydrocarbon receptor (Homo sapiens), P35869. AHR-responsive luciferase reporter cells. activation, % at 5 µM. hit rate 2.5% among 320,000. AID 2796, 2010; in the data active = activation above about 47%;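 also: 0% = vehicle wells and 100% = reference agonist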
APOBEC3A inh: APOBEC3A ssDNA deaminase inhibitors, primary screen, selectivity assay for APOBEC3G inhibitor project, biochemical, FAM/TAMRA oligo cleavage fluorescence; DNA dC->dU-editing enzyme APOBEC-3A (Homo sapiens), P31941; recombinant A3A, FAM/TAMRA ssDNA deamination fluorescence; inhibition, % at 20 µM; hit rate 0.41% among 330,000;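 active = at least 40% inhibition at 20 µM here, with at most 30% in a related deaminase screen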;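 also: plate controls were A3A with DMSO for no effect and wells lacking A3A enzyme for full effect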
NTR1 agonist: agonists of human NTR1, primary screen, imaging, U2OS cells, beta-arrestin-GFP, high content | activation, % at 20 µM | hit rate 0.17% among 330,000 | AID 493036, 2011 | NTR1-U2OS beta-arrestin-GFP spot imaging, agonist mode | Neurotensin receptor type 1 (Homo sapiens), P30989;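 active = activation at or above 40% of the spot to cytoplasm intensity ratio, with at least 20 cells analyzed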;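 also: 0% = DMSO without peptide and 100% = 100 nM NTR1 peptide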
A3G deaminase: APOBEC3G DNA deaminase inhibitors, primary screen, biochemical, fluorescence, single-stranded DNA substrate, uHTS; recombinant A3G, ssDNA deamination FAM/TAMRA fluorescence; hit rate 0.28% among 330,000; inhibition, % at 20 µM;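 active = inhibition of at least 40% at 20 µM, with no more than 30% in the related APOBEC3A deaminase screen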;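 also: plate controls were DMSO wells with A3G for no effect and wells lacking A3G enzyme for full effect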
* hit, by the source's call; . = no result shown. Compounds with a hit are over-represented: about 3.2% of the library has one in this group of screens.

SMILES | AHR activator | APOBEC3A inh | NTR1 agonist | A3G deaminase
Oc1cccc2ccc(/C=C/c3ccccc3Br)nc12 | 28 | 0 | 21 | -4
Cc1ccc2cc3c(nc2c1)OCC3 | 0 | -1 | 0 | -5
Cc1cccn2c(=O)c(C=O)c(N3CCN(c4ccc(F)cc4)CC3)nc12 | 64* | 2 | 5 | 1
C=CCn1c[n+](CC(=O)c2ccc(Br)s2)c2ccccc21 | 0 | 2 | -1 | -3
COC(=O)c1sc(NC(=O)c2cc(C)on2)nc1C | 11 | 1 | 0 | -10
O=C(CCc1nnc(COc2ccccc2)o1)NCc1ccccc1C(F)(F)F | 3 | 3 | 0 | 2
CCn1c2ccc(Cl)cc2c2nc3ccccc3nc21 | 53* | -1 | 0 | -2
CC1CCc2c(sc(NC(=O)c3ccc(N4C(=O)CCC4=O)cc3)c2C(N)=O)C1 (stereo not drawn) | -4 | 2 | 4 | -4
Cc1cccc(/C(N)=N/OC(=O)c2cccc3ccccc23)c1 | 73* | -2 | 5 | -10
O=c1oc2ccccc2n1CSc1nc2ccccc2s1 | 61* | -3 | 2 | 1
COc1cccc(NC(=O)c2cc(-c3cccnc3)nc3c(Cl)cccc23)c1 | 24 | 7 | 14 | -5
O=C(O)c1ccccc1-c1cc2ccccc2[nH]1 | -1 | -2 | 0 | -7
CCCn1cnc2cc(NC(=O)c3ccco3)ccc21 | 60* | -4 | 0 | -7
CNC(=O)CS(=O)CC(=O)Nc1cc(OCCOC)c(Cl)cc1Cl (stereo not drawn) | 0 | 8 | 0 | 1
CCCCc1cc(=O)oc2cc(C)cc(OCC(=O)NCc3ccncc3)c12 | 56* | 2 | 0 | 3
CC(C)(CNC(=O)CCNC(=O)c1ccc(Br)cc1)N1CCOCC1 | 1 | -2 | -1 | -6
COc1ccc(CN2CCC(Oc3ccc(C(=O)N4CCCC4)cc3)CC2)c(F)c1 | 6 | -3 | 1 | -4
O=C(NC1CC1)C1=C[C@@H](c2c[nH]c3ccccc23)C[C@@H](OCc2ccc(CO)cc2)O1 | 76* | -1 | 0 | -6
Cc1cccc(NC(=S)NC(=O)C2CC2)c1 | 8 | -1 | 1 | 7
O=C(NCCc1ccccc1)C(=O)NCC1OCCCN1S(=O)(=O)c1cccs1 (stereo not drawn) | -1 | -5 | 1 | -7
Cc1cccc(NC(=S)N=Nc2c(O)n(CN3CCOCC3)c3ccccc23)c1C | 55* | 2 | 4 | -7
COc1cc(NC(=O)COc2cc3oc(=O)cc(C)c3cc2Cl)cc(OC)c1OC | -1 | -5 | 1 | -7
O=C(CSc1ccc(-c2cccnc2)nn1)Nc1ccc(F)cc1F | 65* | -1 | 0 | -1
Cc1c(NC(=O)CSc2ccc(Cl)cc2)cccc1-c1nc2cc(Cl)ccc2o1 | 97* | -3 | 19 | -6
Cc1ccccc1C1NC(=S)NC2=C1C(=O)CCC2 (stereo not drawn) | -4 | -1 | 2 | -15
SMILES | AHR activator | APOBEC3A inh | NTR1 agonist | A3G deaminase
CN(C)C1(CNC(=O)C2CCN(S(=O)(=O)c3c(Cl)cccc3Cl)CC2)CCCCC1 | -3 | -5 | -1 | -12
O=C(/C=C/c1ccccc1Cl)Nc1cccnc1 | 52* | -1 | 4 | -7
COc1ccc(NC(=O)CN(C)C(=O)c2ccc(NS(=O)(=O)c3cccc([N+](=O)[O-])c3)cc2)cc1 | 0 | -1 | 1 | -10
COc1ccc(OC)c2sc(NNC(=O)C3COc4ccccc4O3)nc12 (stereo not drawn) | 57* | -5 | 0 | -17
O=C(CNc1cccc([N+](=O)[O-])c1)N/N=C/c1ccc([N+](=O)[O-])o1 | 10 | 5 | 5 | -1
CCOC(=O)C1=C(COC(=O)c2ccc(OC)c(OC)c2OC)NC(=O)NC1C (stereo not drawn) | 0 | 0 | -1 | -2
COc1cccc(-c2nnc(Nc3nc4c(F)cccc4s3)o2)c1 | 64* | -4 | 1 | -5
CCN(CC)C(=O)CSc1nc2c(c(-c3cccnc3)c1C#N)CCCC2 | 67* | -5 | 1 | -7
COc1cc(OC)cc(C(=O)Oc2ccc(/C=N/Nc3nc4ccccc4s3)cc2OC)c1 | 72* | -6 | 9 | -5
CCc1ccc(C(=O)CSc2n[nH]c(C)n2)cc1 | 56* | 3 | -1 | -8
CC(OC(=O)CCC1CCCC1)C(=O)Nc1ccccc1[N+](=O)[O-] (stereo not drawn) | 1 | -1 | 1 | -7
C=CCc1cccc(/C=N/NC(=O)CNc2cccc3ccccc23)c1O | 42 | -1 | 6 | 6
COCCCNc1c2c3c(cccc3[nH]c1=O)C(=O)c1ccccc1-2 | 70* | -53 | -5 | -127
Cc1ccc(CNc2ccc3c(c2)nc(C)n3C)cc1 | 57* | -1 | 0 | -2
